Test results taken from PubChem BioAssay.
Calls of active or inactive are those of the source. Unless noted, how the calls were made is not given here.

Columns and labels:
[1] = compounds binding Alexa647 anti-His antibody – biochemical, small-molecule microarray, 635 nm fluorescence, artefact control for SMM control protein annotation, primary screen (AID 1128); settings: higher = more signal;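 further: score merges feature fluorescence with signal-to-noise for each printed compound spot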
[2] = test system: Human papillomavirus type 1a E7 protein (residues 1-88); assay: HPV1a E7 small-molecule binders, primary screen, biochemical, small-molecule microarray, residues 1-88, 635 nm (AID 1129); settings: small-molecule microarray binding, fluorescence 635 nm; higher = more signal
[3] = target: Focal adhesion kinase 1 (Homo sapiens) (UniProt Q05397); assay: PTK2 protein binding on printed compound slides – biochemical, small-molecule microarray, 635/667 nm fluorescence, BSA, DTT, primary screen (AID 1130); settings: 635 nm fluorescence, higher = more signal;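 further: composite of spot emission at 667 nm and signal to noise over triplicate slides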
Chain of Focal adhesion kinase 1 (Homo sapiens) (Q05397 whole entry, looked up): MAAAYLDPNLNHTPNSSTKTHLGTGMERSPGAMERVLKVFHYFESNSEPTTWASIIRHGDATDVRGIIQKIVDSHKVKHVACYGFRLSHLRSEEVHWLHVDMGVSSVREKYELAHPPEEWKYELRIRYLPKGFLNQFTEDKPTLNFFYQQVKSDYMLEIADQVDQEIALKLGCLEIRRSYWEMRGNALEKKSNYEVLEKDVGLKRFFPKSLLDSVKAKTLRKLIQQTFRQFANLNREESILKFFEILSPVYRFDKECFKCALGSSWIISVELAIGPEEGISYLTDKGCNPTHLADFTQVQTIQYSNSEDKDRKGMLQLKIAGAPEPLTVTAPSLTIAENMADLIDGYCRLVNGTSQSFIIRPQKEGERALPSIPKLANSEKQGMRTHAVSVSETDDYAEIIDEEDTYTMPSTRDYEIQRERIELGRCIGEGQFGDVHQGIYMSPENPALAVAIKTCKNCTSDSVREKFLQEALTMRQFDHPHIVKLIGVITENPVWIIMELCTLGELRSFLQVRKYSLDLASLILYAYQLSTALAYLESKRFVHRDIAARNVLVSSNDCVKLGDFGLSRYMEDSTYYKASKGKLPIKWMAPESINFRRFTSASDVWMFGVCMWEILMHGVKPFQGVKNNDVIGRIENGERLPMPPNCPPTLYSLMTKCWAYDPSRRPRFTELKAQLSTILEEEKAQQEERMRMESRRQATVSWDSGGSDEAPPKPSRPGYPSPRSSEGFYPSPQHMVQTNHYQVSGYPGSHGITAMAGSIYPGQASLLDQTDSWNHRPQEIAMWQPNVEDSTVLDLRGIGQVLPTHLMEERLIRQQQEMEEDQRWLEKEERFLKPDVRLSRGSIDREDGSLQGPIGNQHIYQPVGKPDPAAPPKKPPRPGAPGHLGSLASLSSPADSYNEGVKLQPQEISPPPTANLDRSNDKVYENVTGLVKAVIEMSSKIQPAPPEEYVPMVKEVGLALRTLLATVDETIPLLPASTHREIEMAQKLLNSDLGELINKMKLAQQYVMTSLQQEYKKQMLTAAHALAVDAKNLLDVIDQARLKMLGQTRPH

[4] = test system: Fibrinogen (Alexa647-labelled); assay: Alexa647-fibrinogen binding to printed small molecules – biochemical, small-molecule microarray, 635/667 nm fluorescence, artefact control for SMM control-protein annotation, profiling panel (AID 1131); settings: fibrinogen-A647 binding fluorescence, higher = more signal;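 further: z-score merges 667 nm fluorescence with per-spot signal-to-noise over triplicate slides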
[5] = target: Follistatin (Homo sapiens) (UniProt P19883); assay: FST protein binding to printed compounds – biochemical, small-molecule microarray, 635/667 nm fluorescence, primary screen (AID 1132); settings: 635 nm fluorescence, higher = more signal
Chain of Follistatin (Homo sapiens) (P19883 whole entry, looked up): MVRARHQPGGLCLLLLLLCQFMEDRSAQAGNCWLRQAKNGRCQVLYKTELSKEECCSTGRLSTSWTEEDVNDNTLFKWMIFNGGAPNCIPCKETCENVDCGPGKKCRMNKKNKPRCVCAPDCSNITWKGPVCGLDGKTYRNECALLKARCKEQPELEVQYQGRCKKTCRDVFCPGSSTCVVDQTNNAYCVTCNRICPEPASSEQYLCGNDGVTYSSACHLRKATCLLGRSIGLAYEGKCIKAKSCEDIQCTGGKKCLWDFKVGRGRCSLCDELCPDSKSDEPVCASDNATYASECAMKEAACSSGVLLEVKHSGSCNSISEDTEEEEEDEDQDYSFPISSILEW

[6] = target: Fibroblast growth factor 2 (Homo sapiens) (UniProt P09038); assay: basic fibroblast growth factor binding to printed compounds – biochemical, small-molecule microarray, 635/667 nm fluorescence, primary screen (AID 1133); settings: FGF2, fluorescence 635/667, higher = more signal
Chain of Fibroblast growth factor 2 (Homo sapiens) (P09038 whole entry, looked up): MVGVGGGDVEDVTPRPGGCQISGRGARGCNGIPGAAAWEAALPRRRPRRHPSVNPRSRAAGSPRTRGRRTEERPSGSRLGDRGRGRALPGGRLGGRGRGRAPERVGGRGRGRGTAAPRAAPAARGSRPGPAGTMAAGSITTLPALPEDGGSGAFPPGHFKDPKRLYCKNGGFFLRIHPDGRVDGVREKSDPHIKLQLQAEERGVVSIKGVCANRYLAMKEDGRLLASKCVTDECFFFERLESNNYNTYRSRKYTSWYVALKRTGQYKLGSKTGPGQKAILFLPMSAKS

[7] = JC-1 mitochondrial potential readout, lung cancer cells – cell-based, A549, JC-1 fluorescence, basal, 24 h, 100 nL, profiling panel (AID 1138); settings: higher = more signal;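 further: A549 lung adenocarcinoma cells under basal conditions with no added stimulus; test concentration not given here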
Lefty1 = Lefty1 protein binding to printed compounds – biochemical, small-molecule microarray, 635/667 nm fluorescence, primary screen (AID 1139); settings: fluorescence 635/667, higher = more signal
[8] = test system: wheat germ agglutinin (Triticum aestivum), Alexa647-labelled; assay: Alexa647-WGA lectin binding to printed small molecules – biochemical, small-molecule microarray, 635/667 nm fluorescence, artefact control for SMM control-protein annotation, profiling panel (AID 1140); settings: WGA-A647 binding, 635 nm fluorescence, higher = more signal;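 further: score merges 667 nm feature emission with signal to noise over triplicate slides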
[9] = target: Luciferin 4-monooxygenase (Photinus pyralis) (UniProt P08659); assay: inhibition of purified Photinus pyralis luciferase – biochemical, luminescence, purified enzyme, 2006 set, primary screen (AID 1141); settings: purified firefly luciferase, SteadyGlo luminescence, 30 min; higher = more signal, called active from +8 up or from −8 down;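 further: cell-free assay with purified firefly luciferase at 100 ng per well in PBS; test concentration not given here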
Chain of Luciferin 4-monooxygenase (Photinus pyralis) (P08659 whole entry, looked up): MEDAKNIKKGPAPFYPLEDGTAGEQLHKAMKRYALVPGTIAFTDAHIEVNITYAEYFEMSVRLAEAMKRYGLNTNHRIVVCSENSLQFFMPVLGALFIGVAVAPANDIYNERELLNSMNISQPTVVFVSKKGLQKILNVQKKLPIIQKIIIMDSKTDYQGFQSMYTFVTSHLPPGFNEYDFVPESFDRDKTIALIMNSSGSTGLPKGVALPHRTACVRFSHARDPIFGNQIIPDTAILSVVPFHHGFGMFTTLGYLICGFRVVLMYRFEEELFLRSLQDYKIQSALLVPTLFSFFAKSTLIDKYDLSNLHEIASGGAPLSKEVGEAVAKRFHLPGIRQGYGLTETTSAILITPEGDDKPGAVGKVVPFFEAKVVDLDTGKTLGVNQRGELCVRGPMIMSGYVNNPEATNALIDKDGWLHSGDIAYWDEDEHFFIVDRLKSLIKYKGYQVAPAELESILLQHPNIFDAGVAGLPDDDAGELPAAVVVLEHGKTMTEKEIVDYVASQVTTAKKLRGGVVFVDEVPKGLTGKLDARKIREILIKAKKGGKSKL

[10] = test system: Wnt5a (protein binding on small-molecule microarray); assay: small molecules binding Wnt5a protein – biophysical, small-molecule microarray, 635/667 nm fluorescence, primary screen (AID 1142); settings: 635 nm fluorescence, higher = more signal;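 further: fluorescence read at 667 nm with signal to noise per printed feature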
[11] = ATP-based viability of Huh7 replicon cells – cell-based, CellTiter-Glo luminescence, basal, 48 h, cytotoxicity control for HCV replication inhibitor project, primary screen (AID 1143); settings: higher = more signal, called active from +8 up or from −8 down;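 further: Huh7 hepatoma cells carrying a hepatitis C replication reporter with no stimulus; test concentration not given here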
[12] = Pseudomonas biofilm growth suppression – PAO1 strain, BacTiter-Glo luminescence, LB-PBS, primary screen (AID 1144); settings: P. aeruginosa PAO1 biofilm, 12 h, higher = more signal
[13] = basal CRE-LacZ reporter activity in PC12 – cell-based, unstimulated, primary screen (AID 1145); settings: no forskolin, luminescence, 4.5 h, higher = more signal, called active from +8 up or from −8 down
[14] = forskolin-driven CRE-LacZ activity in PC12 – cell-based, CRE-LacZ reporter, forskolin-stimulated, primary screen (AID 1146); settings: luminescence, 4.5 h, higher = more signal, called active from +8 up or from −8 down;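 further: PC12 cells with 6xCRE LacZ reporter stimulated by forskolin 10 µM; beta-galactosidase reporter signal reflecting CREB driven transcription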
[15] = target: Streptavidin (Streptomyces avidinii) (UniProt P22629); assay: compounds binding control protein streptavidin – biophysical, small-molecule microarray, 635/667 nm fluorescence, artefact control for SMM compound annotation, primary screen (AID 1147); settings: higher = more signal;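 further: signal reflects streptavidin binding to arrayed compounds as a control protein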
Chain of Streptavidin (Streptomyces avidinii) (P22629 whole entry, looked up): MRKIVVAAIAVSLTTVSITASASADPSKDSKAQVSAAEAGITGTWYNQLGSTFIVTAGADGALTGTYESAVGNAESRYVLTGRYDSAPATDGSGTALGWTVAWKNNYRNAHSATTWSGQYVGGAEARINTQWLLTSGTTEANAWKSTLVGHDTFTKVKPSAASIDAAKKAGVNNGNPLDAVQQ

[16] = probe aInhba binding on compound microarray – biochemical, small-molecule microarray, 635/667 nm fluorescence, primary screen (AID 1148); settings: higher = more signal;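 further: score merges 667nm spot fluorescence with signal-to-noise for antibody binding to printed compounds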
Torsin-1A (Homo sapiens) [17] = target: Torsin-1A (Homo sapiens) (UniProt O14656); assay: TOR1A wild-type binding on microarray – cell lysate, small-molecule microarray, lysate, 635/667 nm, primary screen (AID 1149); settings: COS7 hTOR1A-WT lysate, 635 nm fluorescence, higher = more signal
Chain of Torsin-1A (Homo sapiens) (O14656 whole entry, looked up): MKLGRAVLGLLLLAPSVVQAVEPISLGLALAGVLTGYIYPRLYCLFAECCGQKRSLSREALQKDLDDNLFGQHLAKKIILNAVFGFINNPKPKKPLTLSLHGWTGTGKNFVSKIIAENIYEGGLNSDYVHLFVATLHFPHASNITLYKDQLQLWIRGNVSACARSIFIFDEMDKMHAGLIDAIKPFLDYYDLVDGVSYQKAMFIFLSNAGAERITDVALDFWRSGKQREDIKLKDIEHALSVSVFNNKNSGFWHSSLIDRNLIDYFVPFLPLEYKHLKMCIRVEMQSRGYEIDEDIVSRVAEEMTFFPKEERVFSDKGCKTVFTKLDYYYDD

Torsin-1A (Homo sapiens) [18] = target: Torsin-1A (Homo sapiens) (UniProt O14656); assay: torsin A mutant lysate binding on microarrays – cell lysate, small-molecule microarray, COS7 lysate, 635/667 nm fluorescence, primary screen (AID 1150); settings: COS7 hTOR1A mutant lysate, 635 nm fluorescence, higher = more signal;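 further: score pools 667 nm emission and signal to noise measuring lysate protein binding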
[19] = test system: Sonic hedgehog protein (Shh); assay: Sonic hedgehog microarray binding compounds – biochemical, small-molecule microarray, 635/667 nm fluorescence, primary screen (AID 1151); settings: 635 nm fluorescence, higher = more signal;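 further: Shh protein binding to compounds spotted on small-molecule microarray slides; score combines spot fluorescence intensity with signal-to-noise across triplicate slides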

Row | Structure (SMILES) | composite z-score [1] | composite z-score [2] | composite z-score [3] | composite z-score [4] | composite z-score [5] | composite z-score [6] | z-score [7] | composite z-score (Lefty1) | composite z-score [8] | z-score [9] | composite z-score [10] | z-score [11] | z-score [12] | z-score [13] | z-score [14] | composite z-score [15] | composite z-score [16] | composite z-score (Torsin-1A (Homo sapiens) [17]) | composite z-score (Torsin-1A (Homo sapiens) [18]) | composite z-score [19]
1 | C=C(COC)/C(=C/C[C@@H](OC(C)=O)c1ccc(OCCO)cc1)c1cc(C(=O)OC)ccc1OC | 0.531 | 1.21 | 0.481 | -0.367 | 1.25 | 1.5 | 0.371 | 1.19 | 0.195 | -0.371 (inactive) | 0.969 | -0.21 (inactive) | -0.201 (inactive) | 1.82 (inactive) | 1.96 (inactive) | -0.0154 | 0.0154 | 0.518 | 0.672 | 1.57
2 | CCCC[C@@H]1C[C@H]1[C@@H](NC(=O)c1ccco1)c1ccc(C(=O)OC)cc1 | -0.499 | 0.149 | 0.214 | 0.0507 | -0.943 | -1.42 | -0.814 | -0.431 | 0.586 | 1.94 (inactive) | -0.195 | -1.88 (inactive) | -0.333 (inactive) | 0.0075 (inactive) | 1.58 (inactive) | 0.564 | -0.154 | -0.708 | -0.319 | -1.47
3 | COc1ccc(C(=O)Nc2cccc(CN3C(=O)[C@]4(O[C@H](CCO)[C@@H]([Si](C)(C)c5ccc(OC)cc5)[C@@H]4C)c4ccccc43)c2)cc1 | 0.869 | 1.17 | 0.354 | 0.579 | 1.24 | 0.699 | -1.52 | 1.35 | 0.32 | 0.681 (inactive) | 0.24 | -8.03 (active) | -0.694 (inactive) | 10.9 (active) | -1.29 (inactive) | 0.388 | -0.121 | 0.271 | 0.424 | 1.83
4 | CC1CC/C=C\[C@H]2OC34C=CCN(c5ccc(Cl)cc5)C(=O)[C@H]3N(CCO)C(=O)[C@]4(C)C2C(=O)O1 (stereo not given in full) | 3.56 | -0.0955 | 1.67 | -1.84 | -0.338 | -0.492 | -0.259 | -0.49 | 0.811 | 0.259 (inactive) | -0.642 | -0.901 (inactive) | 0.43 (inactive) | 0.87 (inactive) | -0.217 (inactive) | -0.561 | -0.128 | -0.433 | -1.01 | -0.317
5 | COCCOC(=O)N1C(=O)[C@@]2(c3cc(C#Cc4ccc(OC)cc4)ccc31)[C@H](C(N)=O)[C@H]1C(=O)O[C@H](c3ccccc3)[C@H](c3ccccc3)N1[C@@H]2c1ccccc1OCCO | 2.24 | 1.21 | 0.861 | 1 | 1.3 | 1.42 | -1.47 | 1.58 | 0.901 | 0.0449 (inactive) | 0.753 | -3.77 (inactive) | -0.438 (inactive) | -0.168 (inactive) | -0.134 (inactive) | 0.784 | 0.398 | 0.666 | 1.81 | 1.66
